Measured values taken from PubChem BioAssay (NCI).
“And” between values parts separate entries of the source, which are not always exact repeats. Equal entries are not always repeated. This is part of a sample that, as a whole, favours compounds with a hit. Of some 79,000 tested, about 15% had one in any assay. Some structures have more than one record in an assay (separate samples or runs), and their calls can disagree. The source made the active and inactive calls. Rule as the data show it: active = growth inhibition above about 70%; inactive = the rest.

Columns and labels:
[1] = NCI Yeast Anticancer Drug Screen. Data for the rad50 strain (AID 155);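 also: 0% = growth of vehicle-only cultures of the same strain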; details: S. cerevisiae rad50 strain growth inhibition, stronger effect = higher value
In short: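 Genetically altered yeast (DNA repair pathway); compound treatment; growth inhibition vs vehicle ctrl.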

[2] = NCI Yeast Anticancer Drug Screen. Data for the mec2-1 strain (AID 157); details: S. cerevisiae mec2-1 strain, stronger effect = higher value
In short: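 mec2-1 yeast strain, carrying an alteration in DNA damage repair or cell cycle control, was exposed to compounds; growth inhibition was measured relative to vehicle-treated controls.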

[3] = NCI Yeast Anticancer Drug Screen. Data for the sgs1 mgt1 strain (AID 161);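 also: 0% = growth of cultures given vehicle only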; details: S. cerevisiae sgs1 mgt1 strain, stronger effect = higher value
In short: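 Percent growth inhibition was derived by comparing compound-exposed mutant yeast with vehicle-exposed cultures. The strain carries alterations in DNA damage repair.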

[4] = NCI Yeast Anticancer Drug Screen. Data for the cln2 rad14 strain (AID 165);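 also: 0% = growth equal to vehicle treated cultures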; details: S. cerevisiae cln2 rad14 strain, stronger effect = higher value
In short: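 Yeast carrying cln2 and rad14 alterations (cell cycle control and DNA damage repair) were exposed to compounds. Growth inhibition was measured against vehicle-treated controls.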

[5] = NCI Yeast Anticancer Drug Screen. Data for the bub3 strain (AID 167); details: S. cerevisiae bub3 mutant strain, stronger effect = higher value
In short: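 Yeast carrying a defined mutation is treated with each compound, and growth is compared with that of vehicle-exposed cells to give inhibition.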

[6] = NCI Yeast Anticancer Drug Screen. Data for the mlh1 rad18 strain (AID 175); details: S. cerevisiae mlh1 rad18 strain growth inhibition, stronger effect = higher value
In short: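 Growth inhibition of the yeast strain was measured after compound exposure and expressed relative to vehicle-treated controls. The strain carries defined defects in DNA damage repair.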

[7] = at 5.0 µM (retest, dose inferred, filed as 0.5)
[8] = at 50.0 µM (retest, dose inferred, filed as 5.0)

| SMILES | growth inhibition [1, 7] | growth inhibition [1, 8] | growth inhibition ([1]; at 50.0 µM) | growth inhibition [2, 7] | growth inhibition [2, 8] | growth inhibition ([2]; at 50.0 µM) | growth inhibition [3, 7] | growth inhibition [3, 8] | growth inhibition ([3]; at 50.0 µM) | growth inhibition [4, 7] | growth inhibition [4, 8] | growth inhibition ([4]; at 50.0 µM) | growth inhibition [5, 7] | growth inhibition [5, 8] | growth inhibition ([5]; at 50.0 µM) | growth inhibition [6, 7] | growth inhibition [6, 8] | growth inhibition ([6]; at 50.0 µM) |
| --- | --- | --- | --- | --- | --- | --- | --- | --- | --- | --- | --- | --- | --- | --- | --- | --- | --- | --- |
| O=[N+]([O-])c1cc([N+](=O)[O-])c(Cl)cc1F | 99% (active) | 99% (active) | 81% (active) | 99% (active) | 99% (active) | 59.7% (inactive) | 99% (active) | 99% (active) | 78.2% (active) | 98% (active) | 99% (active) | -3.25% (inactive) | 99% (active) | 99% (active) | 87.5% (active) | 99% (active) | 99% (active) | 98.6% (active) |
| CC[C@@]1(O)C[C@H](OC2CC(N(C)C)C(OC3CC(O)C(OC4CCC(=O)C(C)O4)C(C)O3)C(C)O2)c2c(cc3c(c2O)C(=O)c2c(O)ccc(O)c2C3=O)[C@H]1C(=O)OC (some centres not stated) | 95% (active) and 89% (active) | 98% (active) | 88.1% (active) and 91.8% (active) | 95% (active) and 78% (active) | 99% (active) | 91.2% (active) and 93.5% (active) | 95% (active) and 87% (active) | 99% (active) and 98% (active) | 89.8% (active) and 92.3% (active) | 91% (active) and 71% (active) | 97% (active) | 88.7% (active) and 91.2% (active) | 92% (active) and 67% (inactive) | 98% (active) | 89.3% (active) and 92.3% (active) | 96% (active) and 80% (active) | 98% (active) | 88.2% (active) and 91.7% (active) |
| N=C(N)c1ccccc1 | 12% (inactive) | 79% (active) | -2.25% (inactive) and 80.2% (active) | -1% (inactive) | 20% (inactive) | 5.4% (inactive) and 2.1% (inactive) | 2% (inactive) | 23% (inactive) | -1.6% (inactive) and 17.9% (inactive) | 6% (inactive) | 13% (inactive) | -0.6% (inactive) and 49.5% (inactive) | -2% (inactive) | 8% (inactive) | 6.9% (inactive) and 25.4% (inactive) | -2% (inactive) | 22% (inactive) | -14.5% (inactive) and 46.6% (inactive) |
| CC(C)O.CC(C)O.OCCN(CCO)CCO.OCCN(CCO)CCO.[Ti+2] | 19% (inactive) | 36% (inactive) | 60% (inactive) | 44% (inactive) | 96% (active) | 31.6% (inactive) | 11% (inactive) | 20% (inactive) | 52.9% (inactive) | 34% (inactive) | 70% (active) | 4.3% (inactive) | 99% (active) | 99% (active) | 39.2% (inactive) | 22% (inactive) | 39% (inactive) | 44.2% (inactive) |
| c1ccc2c3ccn4cc5c(cc4c-3nc2c1)CCCC5 | 10% (inactive) | 97% (active) | 86.9% (active) | 23% (inactive) | 98% (active) | 86.6% (active) | 22% (inactive) | 98% (active) | 86.2% (active) | 6% (inactive) | 96% (active) | 73.2% (active) | 1% (inactive) | 97% (active) | 87% (active) | 26% (inactive) | 98% (active) | 85.2% (active) |
| CN1CSC(=S)N(C)C1 | 21% (inactive) | 95% (active) | 97.3% (active) | 19% (inactive) | 99% (active) | 99.5% (active) | 17% (inactive) | 97% (active) | 95.9% (active) | 13% (inactive) | 98% (active) | 94.3% (active) | 4% (inactive) | 96% (active) | 99.5% (active) | 4% (inactive) | 96% (active) | 95.7% (active) |
| CC1(C)N([O-])[N+](=O)C1(C)Br (configuration not stated) | 23% (inactive) | 15% (inactive) | -2.45% (inactive) | 19% (inactive) | 13% (inactive) | -10.3% (inactive) | 21% (inactive) | 24% (inactive) | -20.2% (inactive) | 12% (inactive) | 24% (inactive) | 19.5% (inactive) | 19% (inactive) | 20% (inactive) | 5.55% (inactive) | 20% (inactive) | 15% (inactive) | 11.4% (inactive) |
| C[CH2][Sn]([CH2]C)([S]CCS(=O)(=O)O)[S]CCS(=O)(=O)O (tested in a mixture with another compound) | 18% (inactive) | 26% (inactive) | 53.9% (inactive) | 17% (inactive) | 46% (inactive) | 45.8% (inactive) | -22% (inactive) | 54% (inactive) | 27.3% (inactive) | -10% (inactive) | 67% (inactive) | 19% (inactive) | -1% (inactive) | 66% (inactive) | 17.6% (inactive) | 16% (inactive) | 32% (inactive) | -25.9% (inactive) |
| C[C@]12CC/C(=N\OC(=O)Nc3ccccc3)C=C1CC[C@@H]1C2CC[C@@]2(C)C1CC[C@@H]2OC(=O)Nc1ccccc1 (some centres not stated) | -7% (inactive) | 71% (active) | 47.2% (inactive) | -2% (inactive) | 71% (active) | 95% (active) | 1% (inactive) | 86% (active) | 4% (inactive) | -5% (inactive) | 47% (inactive) | 31.9% (inactive) | -8% (inactive) | 65% (inactive) | 93.1% (active) | -4% (inactive) | 87% (active) | 89% (active) |
